The results in this text go back to article PMC5540273 (PLoS ONE, 2017).

Conditions in all cases: concentration: 1 μM, replicates: in singlicate; n = 1
In assay [1] the test system is PRKD3.
Assay [2] has as its system PRKG1.
Assay [3] deals with PRKG2.
Assay [4] relates to T1, PRKR.
T1 construct: gene EIF2AK2

In assay [5] the test system is PRKX.
Assay [6] deals with PRP4.
In assay [7] the test system is T2, PYK2.
T2 construct: gene PTK2B

Assay [8] deals with QSK.
The test system of assay [9] is RAF1.
In assay [10] the test system is RET.
Assay [11] concerns RIOK1.
The subject of assay [12] is RIOK2.
The test system of assay [13] is RIOK3.
The test system of assay [14] is RIPK1.
The subject of assay [15] is RIPK2.
Assay [16] concerns RIPK4.
Assay [17] has as its system RIPK5.
Assay [18] deals with ROCK1.
Assay [19] has as its system ROCK2.
Assay [20] relates to ROS1.
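Note: KINOMEscan kinase panel screen.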

Turning to `Cc1ccc(O)cc1Nc1ccnc2ccc(C(C)(C)C)cc12` [GW856805], the “%Inh” value in [1] is given as 30%; in assay [2] it was 20%; in [3], 29%; in assay [4], 0%; in [5], 17%; in assay [6], 0%. In addition, the “%Inh” value is 9% in assay [7]; 22% in [8]; 14% in assay [9]; 96% in assay [10]; 15% in assay [11]; 0% in assay [12]. Moreover, the “%Inh” value turned out to be 11% in assay [13]; 16% in assay [14]; 79% in assay [15]; 41% in assay [16]; 22% in [17]; 51% in [18]. Further, the “%Inh” value in assay [19] is recorded as 39%; in [20] it was 28%.
On to `c1ccc(Oc2ccc(Nc3ccnc4cc(-c5ccc(CN6CCCCC6)o5)ccc34)cc2)nc1` [GW567143], for which the “%Inh” value is 0% in [1]; 6% in assay [2]; 0% in [3]; 0% in assay [4]; 7% in assay [5]; 2% in assay [6]. The “%Inh” value in assay [7] stood at 0%; in [8], 27%; in assay [9] it was 0%; in assay [10] it was 11%; in [11], 3%; in [12], 13%. In addition, the “%Inh” value is 0% in assay [13]; 0% in [14]; 96.3% in [15]; 0% in assay [16]; 0% in assay [17]; 19% in assay [18]. Besides, the “%Inh” value in [19] and in [20] was 0% each time.
On to `CCn1c(-c2nonc2N)nc2c(-c3ccccc3)ncc(OCCCN)c21.O=C(O)C(F)(F)F.O=C(O)C(F)(F)F` [GSK260205], for which the “%Inh” value was 100% in assay [1]; 5% in [2]; 95.7% in [3]; 0% in [4]; 28% in assay [5]; 27% in [6]. In addition, the “%Inh” value in [7] was 6%; in [8] it was 27%; in assay [9] it was 6%; in assay [10], 91.7%; in assay [11] it was 7%; in [12], 15%. The “%Inh” value is 0% in assay [13]; 0% in assay [14]; 30% in assay [15]; 10% in [16]; 0% in [17]; 91.7% in assay [18]. The “%Inh” value was 98.4% in assay [19] and 0% in assay [20].
With `Cl.N#CCc1ccc(Nc2nccc(Nc3ccc(Oc4ccccc4)cc3)n2)cc1` [GW639905], the “%Inh” value was 53% in assay [1]; 0% in [2]; 0% in assay [3]; 0% in assay [4]; 10% in assay [5]; 16% in assay [6]. Besides, the “%Inh” value was determined as 8% in assay [7]; 1% in assay [8]; 6% in [9]; 38% in [10]; 21% in [11]; 23% in assay [12]. Moreover, the “%Inh” value in assay [13] is 0%; in [14], 0%; in assay [15], 96.1%; in assay [16], 0%; in assay [17], 17%; in assay [18], 31%. Moreover, the “%Inh” value is on record as 34% in assay [19] and 0% in assay [20].
In the case of `CN(c1ccc(NC(=O)Nc2cccc(Cl)c2)cc1)c1ccnc(N)n1.Cl` [GW830707], the “%Inh” value turned out to be 0% in assay [1]; 0% in [2]; 0% in [3]; 0% in [4]; 0% in assay [5]; 12% in assay [6]. Also, the “%Inh” value in [7] stood at 0%; in assay [8], 15%; in [9], 17%; in assay [10], 50%; in assay [11] it was 0%; in assay [12], 0%. Besides, the “%Inh” value in [13] is recorded as 0%; in [14] it was 0%; in assay [15], 1%; in assay [16], 5%; in assay [17], 0%; in [18] it was 53%. In addition, the “%Inh” value was 35% in assay [19] and 12% in assay [20].
For `Cl.Cl.NC(CNC(=O)c1cc(Br)c(-c2ccnc3[nH]ccc23)s1)c1ccccc1` (stereo not drawn) [GSK1322949], the “%Inh” value in [1] was found to be 62%; in assay [2] it was 98.5%; in [3], 98.4%; in [4] it was 6%; in assay [5], 92.5%; in [6], 87%. The “%Inh” value is 32% in assay [7]; 22% in [8]; 0% in assay [9]; 30% in [10]; 100% in assay [11]; 88% in assay [12]. The “%Inh” value in [13] came out at 98%; in assay [14], 21%; in [15], 0%; in assay [16], 34%; in [17], 18%; in assay [18], 99.6%. Further, the “%Inh” value in assay [19] was 99.9%; in [20], 51%.
Turning to `COc1cccc(NC(=O)NCCNc2ccnc(Nc3ccc(F)cc3)n2)c1` [GSK1379879], the “%Inh” value worked out at 0% in assay [1]; 4% in assay [2]; 0% in assay [3]; 0% in assay [4]; 14% in [5]; 49% in assay [6]. Also, the “%Inh” value in [7] was found to be 21%; in assay [8], 0%; in [9], 15%; in assay [10] it was 0%; in assay [11], 31%; in assay [12] it was 0%. The “%Inh” value in [13] came to 13%; in assay [14], 13%; in assay [15] it was 0%; in assay [16], 23%; in assay [17] it was 0%; in [18], 6%. The “%Inh” value in assay [19] was found to be 15%; in [20], 0%.
As to `Cl.O=C(Nc1ccc(Oc2ccc3[nH]c(NC(=O)c4ccco4)nc3c2)cc1)Nc1cc(C(F)(F)F)ccc1F` [GW683134], the “%Inh” value came to 37% in assay [1]; 12% in assay [2]; 0% in assay [3]; 0% in assay [4]; 20% in assay [5]; 27% in assay [6]. Also, the “%Inh” value in assay [7] stood at 10%; in [8], 0%; in assay [9], 94.7%; in assay [10], 99.9%; in [11], 1%; in assay [12], 7%. The “%Inh” value stood at 0% in [13]; 86% in [14]; 43% in [15]; 6% in [16]; 0% in [17]; 78% in [18]. For the same molecule, the “%Inh” value in assay [19] worked out at 23%; in assay [20], 3%.
Turning to `CN(C)CCNS(=O)(=O)c1ccc(-c2ccnc3[nH]ccc23)cc1` [GSK977620], the “%Inh” value in assay [1] was 11%; in [2] it was 95.4%; in assay [3], 97.4%; in assay [4] it was 0%; in assay [5], 68%; in assay [6] it was 0%. Also, the “%Inh” value in assay [7] came to 20%; in assay [8], 8%; in assay [9] it was 1%; in [10] it was 2%; in [11], 78%; in [12] it was 78%. Moreover, the “%Inh” value was 64% in assay [13]; 0% in assay [14]; 0% in assay [15]; 3% in [16]; 0% in assay [17]; 99.6% in assay [18]. Besides, the “%Inh” value in assay [19] turned out to be 98.3%; in [20], 48%.
Turning to `CNc1nccc(-c2ccc3c(N)n[nH]c3c2)n1` [GSK2206003], the “%Inh” value in assay [1] came to 35%; in assay [2] it was 25%; in assay [3], 76%; in assay [4], 8%; in assay [5] it was 53%; in assay [6], 32%. Also, the “%Inh” value is 12% in assay [7]; 0% in [8]; 0% in assay [9]; 80% in [10]; 98.2% in assay [11]; 85% in assay [12]. Besides, the “%Inh” value stood at 82% in assay [13]; 8% in assay [14]; 0% in [15]; 41% in assay [16]; 0% in assay [17]; 52% in assay [18]. Further, the “%Inh” value amounted to 62% in assay [19] and 22% in [20].
For `N#Cc1cnc2cc(-c3cnc(CNCCN4CCOCC4)s3)ccc2c1Nc1ccc(Oc2ccccc2)cc1` [GW664114], the “%Inh” value in assay [1] was 9%; in assay [2] it was 0%; in assay [3], 0%; in assay [4], 4%; in assay [5], 4%; in assay [6], 51%. Moreover, the “%Inh” value in assay [7] is 4%; in [8] it was 0%; in assay [9] it was 0%; in assay [10], 60%; in assay [11], 15%; in assay [12], 0%. Moreover, the “%Inh” value came to 29% in assay [13]; 0% in assay [14]; 26% in assay [15]; 21% in [16]; 81% in assay [17]; 0% in assay [18]. The “%Inh” value turned out to be 2% in assay [19] and 0% in assay [20].
For the molecule `Cc1ccc(NC(=O)c2ccnc(N3CCCCC3)c2)cc1-c1ccc(C(=O)NCC2CC2)cc1` [GW775610], the “%Inh” value in assay [1] is 0%; in assay [2], 73%; in assay [3], 0%; in assay [4], 3%; in assay [5], 5%; in assay [6], 0%. The “%Inh” value in [7] came out at 5%; in [8], 0%; in assay [9], 85%; in assay [10], 5%; in assay [11], 50%; in assay [12], 0%. In addition, the “%Inh” value in assay [13] is on record as 35%; in [14], 43%; in assay [15], 0%; in assay [16] it was 36%; in assay [17], 0%; in assay [18] it was 25%. The “%Inh” value in [19] is reported as 7%; in [20], 10%.
For `Cc1cc(-c2ccnc(Nc3cccc(C#N)c3)n2)cc(C)c1O` [GSK1440913], the “%Inh” value stood at 0% in [1]; 0% in assay [2]; 0% in assay [3]; 52% in assay [4]; 0% in assay [5]; 92.8% in assay [6]. The “%Inh” value is 27% in assay [7]; 23% in assay [8]; 13% in assay [9]; 0% in assay [10]; 100% in assay [11]; 91.7% in assay [12]. Besides, the “%Inh” value in assay [13] stood at 97.9%; in [14], 53%; in assay [15], 28%; in [16] it was 37%; in assay [17], 8%; in assay [18] it was 0%. Also, the “%Inh” value in [19] is 0%; in assay [20] it was 64%.
As for `CN(C)c1ncnc2nc[nH]c12` [SKF-31736], the “%Inh” value in assay [1] amounted to 0%; in assay [2], 19%; in assay [3], 0%; in assay [4], 0%; in assay [5], 0%; in assay [6] it was 0%. The “%Inh” value is reported as 0% in assay [7]; 27% in [8]; 0% in [9]; 0% in assay [10]; 0% in assay [11]; 0% in assay [12]. Moreover, the “%Inh” value is 0% in [13]; 0% in assay [14]; 0% in assay [15]; 26% in assay [16]; 10% in assay [17]; 58% in assay [18]. Further, the “%Inh” value is on record as 31% in assay [19] and 0% in assay [20].
On to `O=C(Nc1n[nH]c2cc(-c3cccs3)ccc12)C1CC1` [SB-731284], for which the “%Inh” value was found to be 7% in assay [1]; 8% in assay [2]; 22% in assay [3]; 0% in assay [4]; 0% in assay [5]; 7% in [6]. The “%Inh” value in [7] amounted to 0%; in assay [8], 44%; in [9], 9%; in [10] it was 0%; in assay [11], 85%; in assay [12] it was 18%. Also, the “%Inh” value is listed as 82% in assay [13]; 59% in assay [14]; 4% in [15]; 10% in assay [16]; 48% in assay [17]; 31% in [18]. The “%Inh” value came out at 32% in assay [19] and 0% in assay [20].
